This note sets out measurements from PubChem BioAssay (NCI).

About 79,000 compounds went through this panel and 15% of them were active in at least one assay; those are over-represented in the sample as a whole. Values without a mark were called inactive. Activity calls are given as the source filed them. No stated cut-off is given here; in the data, active means growth inhibition above about 70%; inactive means the rest.

Assay [1] is described as follows: NCI Yeast Anticancer Drug Screen. Data for the rad50 strain (AID 155).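 Further: 0% = growth of vehicle-only cultures of the same strain.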 Particulars: S. cerevisiae rad50 strain growth inhibition; at 50.0 µM; stronger effect = higher value. The gist of the method: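 Inhibition values express reduced yeast growth in compound-treated cultures relative to vehicle-treated controls.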
A short description of assay [2]: NCI Yeast Anticancer Drug Screen. Data for the mec2-1 strain (AID 157). The following applies: S. cerevisiae mec2-1 strain, at 50.0 µM, stronger effect = higher value. The procedure, abridged:
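Compounds were applied to mec2-1 yeast cells. Their growth was then compared with that of vehicle-treated cultures to give growth inhibition.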

The nature of assay [3]: NCI Yeast Anticancer Drug Screen. Data for the sgs1 mgt1 strain (AID 161).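 Further: 0% = growth of cultures given vehicle only.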 Particulars: S. cerevisiae sgs1 mgt1 strain, at 50.0 µM, stronger effect = higher value. The gist of the method:
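Growth of a repair-deficient yeast mutant was monitored after compound treatment and expressed as inhibition relative to vehicle-treated cultures.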

The nature of assay [4]: NCI Yeast Anticancer Drug Screen. Data for the cln2 rad14 strain (AID 165).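 Further: 0% = growth equal to vehicle treated cultures.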 Particulars: S. cerevisiae cln2 rad14 strain, at 50.0 µM, stronger effect = higher value. The gist of the method: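 Strain: cln2 rad14 yeast, altered in cell cycle control and DNA damage repair. Read-out: growth inhibition vs vehicle.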
A short description of assay [5]: NCI Yeast Anticancer Drug Screen. Data for the bub3 strain (AID 167). Particulars: S. cerevisiae bub3 mutant strain, at 50.0 µM, stronger effect = higher value. The gist of the method: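 Steps: expose the mutant yeast strain to compound; grow alongside vehicle-treated cultures; measure growth; express inhibition against the vehicle cultures.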
A short description of assay [6]: NCI Yeast Anticancer Drug Screen. Data for the mlh1 rad18 strain (AID 175). The following applies: S. cerevisiae mlh1 rad18 strain growth inhibition; at 50.0 µM; stronger effect = higher value. The gist of the method: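 A repair-deficient yeast strain is exposed to test compound, and growth is scored relative to vehicle-treated controls.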

As for `CSC1=C(C#N)C(=O)N(c2ccc(C)cc2)C(=O)C1C#N` (stereo unspecified), the growth inhibition in assay [1] is 26.1%; in assay [2], 12.2%; in assay [3], 31.1%; in assay [4], 24.4%; in assay [5], 5.5%; in assay [6] it was 20.3%.

`CCCc1[nH]n(-c2cccc([N+](=O)[O-])c2)c(=O)c1N=Nc1ccc(Cl)cc1`: the growth inhibition in assay [1] was 40.9%; in assay [2] it was 24.1%; in assay [3], 21.5%; in assay [4], 20.9%; in assay [5], -2.5%; in assay [6], 26.9%.

As for `Cc1nc(Br)c([N+](=O)[O-])[nH]1`, the growth inhibition in assay [1] is 6.9%; in assay [2], -6.4%; in assay [3], -2.4%; in assay [4] it was -47.9%; in assay [5] it was -9.75%; in assay [6] it was 4.8%.

On to `CCCCN(CCCC)CC(O)c1c2cccc(Cl)c2cc2c(Cl)cccc12` (stereo unspecified), for which the growth inhibition was 98.9% (active) in assay [1]; 99.5% (active) in assay [2]; 78.6% (active) in assay [3]; 93.3% (active) in assay [4]; 98.8% (active) in assay [5]; 99.1% (active) in assay [6].

As to `Cc1nccn1C(C)c1ccccc1` (stereo unspecified), the growth inhibition was -9.8% in assay [1]; -19.9% in assay [2]; -16.2% in assay [3]; -95.3% in assay [4]; 0.35% in assay [5]; -25.4% in assay [6].

In the case of `CCc1ccc(OC/C=C(\C)CCC2OC2(C)CC)cc1` (stereo unspecified), the growth inhibition was -4.15% in assay [1]; 4.5% in assay [2]; 19.8% in assay [3]; 4% in assay [4]; 32% in assay [5]; -2.8% in assay [6].

As for `Nc1nc(Sc2ccccn2)ccc1[N+](=O)[O-]`, the growth inhibition in assay [1] is 0.25%; in assay [2], -12.8%; in assay [3] it was -2.1%; in assay [4], -27.1%; in assay [5] it was -12.1%; in assay [6], -6.45%.

Take `[O-][n+]1cscc1-c1nc2ccccc2[nH]1`: the growth inhibition was 7.45% in assay [1]; -13.2% in assay [2]; -2.95% in assay [3]; 10.2% in assay [4]; -7.8% in assay [5]; -7.5% in assay [6].

For the compound `CCCCCCCCC(O)C(O)CCCCCCCC(=O)OC` (stereo unspecified), the growth inhibition in assay [1] is -15.3%; in assay [2] it was 5%; in assay [3] it was -4.55%; in assay [4], -105%; in assay [5] it was 30.5%; in assay [6], -22.9%.

Regarding `CC(=O)OC1CC2C(C)(CCC3C2(C)CCC2(C)C4CC(C)(C)CCC4(C)CCC32C)C1C` (stereo unspecified), the growth inhibition in assay [1] was -28.2%; in assay [2] it was -18.3%; in assay [3], -7.5%; in assay [4], 2.75%; in assay [5], -3.2%; in assay [6], 3.2%.

As to `C=C[C@]1(O)CCC[C@]2(C)C(=O)CCC12C` (stereo partly specified), the growth inhibition in assay [1] is -2.8%; in assay [2] it was -21.9%; in assay [3], -19.2%; in assay [4], 10.8%; in assay [5], -22.2%; in assay [6] it was -31.9%.

For the compound `CCc1c(C)[nH]c2c1C(=O)CCC2`, the growth inhibition in assay [1] is 15.6%; in assay [2] it was -4.65%; in assay [3], 38.1%; in assay [4] it was 18.1%; in assay [5], 24.9%; in assay [6], 46.9%.

For the compound `C[N+](C)(CC(=O)Nc1cc(C(F)(F)F)cc(C(F)(F)F)c1)CC(=O)Nc1ccc(Cl)c(C(F)(F)F)c1`, the growth inhibition is 99.5% (active) in assay [1]; 99.8% (active) in assay [2]; 99.8% (active) in assay [3]; 99.3% (active) in assay [4]; 99.4% (active) in assay [5]; 99.5% (active) in assay [6].

In the case of `CC1OC(c2ccccc2)=CC(OCc2ccccc2)[C@H]1OCc1ccccc1` (stereo partly specified), the growth inhibition in assay [1] is -18.9%; in assay [2] it was -23.6%; in assay [3], -19%; in assay [4] it was -50.8%; in assay [5] it was -33%; in assay [6], 2.95%.

On to `COC1/C=C\OC2(C)Oc3c(C)c(O)c4c(O)c(c5[nH]cnc5c4c3C2=O)NC(=O)/C(C)=C\C=C\C(C)C(O)C(C)C(O)C(C)C(OC(C)=O)C1C` (stereo unspecified), for which the growth inhibition was 12.1% in assay [1]; 3.8% in assay [2]; 24% in assay [3]; 28.2% in assay [4]; 17.1% in assay [5]; 21.4% in assay [6].

`Cc1ccc(NC(=O)/C=C/c2ccccc2)cc1`: the growth inhibition is -2.85% in assay [1]; -8.1% in assay [2]; -3.15% in assay [3]; -3.95% in assay [4]; 10.2% in assay [5]; 10.9% in assay [6].

Take `CC12CCC3c4ccc(O)cc4C(=O)CC3C1CCC2O` (stereo unspecified): the growth inhibition was -16.1% in assay [1]; 7.6% in assay [2]; 5.8% in assay [3]; -29.8% in assay [4]; -11.2% in assay [5]; -17.6% in assay [6].

Turning to `COCCOCOC(C)(C)CCCCl`, the growth inhibition in assay [1] was 11.3%; in assay [2] it was 24%; in assay [3], 21.9%; in assay [4], -5.2%; in assay [5], -2.1%; in assay [6] it was -20%.

As for `CSc1nnc(COc2ccc(Cl)cc2)o1`, the growth inhibition in assay [1] was 22.3%; in assay [2], 5.75%; in assay [3], 26.1%; in assay [4] it was 29.4%; in assay [5], 12.8%; in assay [6], 20.7%.

`NC(N)=NS(=O)(=O)c1ccc(N2C(=O)CC3(CCCC3)C2=O)cc1`: the growth inhibition was 10.8% in assay [1]; -2.25% in assay [2]; -16.8% in assay [3]; 17.6% in assay [4]; 13.4% in assay [5]; 6.75% in assay [6].

Regarding `C=CC[n+]1cccc(Oc2ccc([N+](=O)[O-])cc2[N+](=O)[O-])c1`, the growth inhibition in assay [1] was 73.7% (active); in assay [2] it was 12.4%; in assay [3] it was 63.5%; in assay [4] it was 31.3%; in assay [5], 18.1%; in assay [6], 54.7%.
